From the supplement of paper PMC12669032
A number with no mark means an inactive call.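 How the source made its calls: active = AUC reduced over 20% with Padj below 0.05 in at least 2 of 3 replicates; inactive = otherwise.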

Assays:
Test in all cases: growth AUC relative to DMSO control (median of replicates) (fraction); higher = more growth (less inhibition), active = hit call of the paper
Conditions in all cases: 20 µM; 24 h
Coprococcus comes = system: Coprococcus comes
Summary of the method: (§1)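 Gut bacterial monocultures were grown anaerobically at 37 °C in mGAM, starting at OD600 0.05, with 20 µM compound (1% DMSO) in round-bottom 96-well plates under pierced gas-permeable seals. OD600 was read hourly for 24 h. Area under the growth curve (minimum OD set to 0) was normalised to the plate median of DMSO controls, or to row and column medians on the industrial chemical plate. The value is the median of three biological replicates grown on separate days.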

Escherichia coli ED1a = system: Escherichia coli ED1a
Summary of the method: as §1

Escherichia coli IAI1 = system: Escherichia coli IAI1
Summary of the method: as §1

Eubacterium rectale = system: Eubacterium rectale
Summary of the method: as §1

[1] = system: Fusobacterium nucleatum subsp. animalis
Summary of the method: as §1

Lactobacillus gasseri = system: Lactobacillus gasseri
Summary of the method: as §1

Lactobacillus paracasei = system: Lactobacillus paracasei
Summary of the method: as §1

Odoribacter splanchnicus = system: Odoribacter splanchnicus
Summary of the method: as §1

[2] = system: Parabacteroides distasonis
Summary of the method: as §1

Parabacteroides merdae = system: Parabacteroides merdae
Summary of the method: as §1

Roseburia intestinalis = system: Roseburia intestinalis
Summary of the method: as §1

Streptococcus salivarius = system: Streptococcus salivarius
Summary of the method: as §1

SMILES | growth AUC (Coprococcus comes) | growth AUC (Escherichia coli ED1a) | growth AUC (Escherichia coli IAI1) | growth AUC (Eubacterium rectale) | growth AUC [1] | growth AUC (Lactobacillus gasseri) | growth AUC (Lactobacillus paracasei) | growth AUC (Odoribacter splanchnicus) | growth AUC [2] | growth AUC (Parabacteroides merdae) | growth AUC (Roseburia intestinalis) | growth AUC (Streptococcus salivarius)
CON(C)C(=O)Nc1ccc(Cl)cc1 | 1.02 | 1.01 | 1 | 0.999 | 0.96 | 1.04 | 0.97 | 0.998 | 1.02 | 1.02 | 1.02 | 1.04
CC(C)N(C(=O)SCC(Cl)=C(Cl)Cl)C(C)C | 0.981 | 0.977 | 0.977 | 1.08 | 1.01 | 0.948 | 1 | 0.944 | 0.872 | 0.947 | 1.01 | 0.996
O=C1C(Cl)=C(Cl)C(=O)c2ccccc21 | 1.05 | 1.02 | 0.973 | 1.34 | 1.02 | 0.929 | 0.941 | 0.797 | 0.938 | 0.967 | 1.13 | 0.955
CC(C)N1C(=O)c2ccccc2NS1(=O)=O | 1.05 | 0.972 | 0.97 | 1.1 | 1.01 | 0.945 | 0.932 | 0.992 | 0.787 | 1.02 | 1 | 0.978
Cc1nnc(-c2ccccc2)c(=O)n1N | 1 | 1 | 0.995 | 0.993 | 0.998 | 0.931 | 0.972 | 1.06 | 1 | 1.02 | 0.97 | 1.06
CC(C)(COCc1cccc(Oc2ccccc2)c1)c1ccc(OC(F)(F)Br)cc1 | 0.961 | 0.999 | 0.995 | 0.903 | 0.939 | 1.01 | 1.05 | 0.988 | 1.01 | 0.979 | 1.05 | 0.966
CCOC(=O)/C=C(C)/C=C/C[C@@H](C)CCCC(C)C | 0.979 | 1 | 0.997 | 1.03 | 1.15 | 1.13 | 1.01 | 0.954 | 1.02 | 0.989 | 1.09 | 0.972
CCNC(=O)NC(=O)/C(C#N)=N/OC | 1.05 | 1.04 | 1.02 | 0.919 | 1.2 | 1.06 | 0.94 | 1.02 | 1.04 | 1.01 | 1.16 | 0.949
CCOP(=S)(OCC)SCCSCC | 1.03 | 1.01 | 1 | 0.971 | 1.09 | 1.02 | 1.1 | 1.02 | 0.991 | 1.01 | 1.02 | 1.01
C=CCOC(Cn1ccnc1)c1ccc(Cl)cc1Cl.O=S(=O)(O)O (stereo not drawn) | 0.184 (active) | 0.973 | 0.954 | 0.0325 (active) | 0.925 | 0.962 | 0.881 | 0.985 | 0.951 | 0.89 | 0.261 (active) | 0.953
CNC(=O)N(C)c1nc2ccccc2s1 | 0.992 | 0.999 | 0.991 | 0.958 | 0.971 | 0.994 | 0.949 | 0.988 | 0.972 | 1.02 | 0.989 | 1
CCO/N=C(\CC)C1=C(O)CC(c2c(C)cc(C)cc2C)CC1=O (stereo not drawn) | 1 | 0.992 | 0.978 | 1.07 | 1.05 | 0.875 | 0.969 | 1.07 | 0.995 | 0.909 | 0.945 | 0.967
CCOP(=S)(OCC)Oc1nc(Cl)c(Cl)cc1Cl | 0.995 | 1.02 | 1.01 | 1.11 | 0.982 | 0.992 | 0.993 | 1 | 0.963 | 0.96 | 1.01 | 1.06
O=[N+]([O-])c1ccc(Oc2ccc(C(F)(F)F)cc2[N+](=O)[O-])cc1 | 0.856 | 0.964 | 0.959 | 0.88 | 0.969 | 0.977 | 0.766 | 0.982 | 0.957 | 0.953 | 0.928 | 0.985
CNC(=O)O/N=C(\SC)C(=O)N(C)C | 0.971 | 0.985 | 0.987 | 1 | 0.979 | 1.09 | 0.883 | 0.975 | 0.99 | 0.973 | 0.997 | 1.02
CCOc1ccc(C(C)(C)COCc2cccc(Oc3ccccc3)c2)cc1 | 1 | 0.991 | 0.982 | 1.06 | 0.972 | 0.918 | 1.04 | 1.07 | 0.987 | 0.992 | 0.975 | 0.983
Clc1ccc(Cl)cc1 | 0.985 | 1 | 1 | 1.05 | 1.1 | 0.981 | 0.936 | 1.03 | 0.999 | 1.02 | 1.01 | 1.02
O=[N+]([O-])c1ccc(Oc2ccc(Cl)cc2Cl)cc1 | 0.988 | 0.99 | 0.983 | 1.07 | 1 | 0.789 | 0.976 | 0.946 | 0.655 (active) | 0.967 | 0.967 | 0.981
CC1(C)C(C=C(Cl)Cl)C1C(=O)OC(C#N)c1cccc(Oc2ccccc2)c1 (mixture of isomers) | 1 | 1.01 | 0.987 | 1.02 | 1.04 | 0.865 | 1.02 | 1.03 | 0.982 | 0.984 | 0.945 | 0.936
C#CCOc1ccc(CCNC(=O)C(OCC#C)c2ccc(Cl)cc2)cc1OC (stereo not drawn) | 0.992 | 1.01 | 0.996 | 1.04 | 0.943 | 0.926 | 0.98 | 1.03 | 0.689 (active) | 0.948 | 0.959 | 0.984
c1nc[n]([Sn]([CH]2CCCCC2)([CH]2CCCCC2)[CH]2CCCCC2)n1 | 0.723 | 1.06 | 1.06 | 0.908 | 1.03 | 1.03 | 0.972 | 1.03 | 0.927 | 0.746 (active) | 0.654 (active) | 1.01
CNC(=O)/C=C(\C)OP(=O)(OC)OC | 1.05 | 1.05 | 1.02 | 0.999 | 1.02 | 1.03 | 1.06 | 0.989 | 1.03 | 1.01 | 1.07 | 1.04
CCOc1cc(OP(=S)(OC)OC)nc(CC)n1 | 0.984 | 1 | 1.01 | 1.04 | 1.04 | 0.996 | 1.05 | 0.987 | 0.951 | 0.979 | 0.98 | 0.983
COP(=S)(OC)Oc1ccc([N+](=O)[O-])c(Cl)c1 | 0.95 | 0.97 | 0.984 | 1.18 | 0.975 | 0.893 | 0.974 | 0.876 | 0.921 | 0.932 | 0.926 | 1.05
